An excerpt weighted towards active compounds, which were near 31% of everything screened.
CYP2C9 inhib: inhibitors of human CYP2C9 | P11712 | inhibition, % at 5 µM | CYP2C9 Supersomes, luciferin-H conversion, luminescence | 20% of 96,000 active;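 active = blocking of liver enzyme CYP2C9 beyond about 50% at 5 µM, limit read from the data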
CYP2C19 inhib: inhibitors of human CYP2C19. P33261. CYP2C19 Supersomes, luciferin-H EGE luminescence, 30 min. inhibition, % at 5 µM. 21% of 96,000 active;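 active = CYP2C19 inhibition above a set limit at 5 µM in the primary screen, cut at about 50% in these data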;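 also: plate controls were negative control wells for no effect and 2.5 mM tranylcypromine positive control for full effect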
CYP2C19 act: activators of human cytochrome P450 2C19. P33261. recombinant CYP2C19, luciferin-H EGE luminescence; hits give high values; 0 = fully inhibited enzyme, 1 = untreated enzyme. activation factor at 5 µM. 96,000 tested, under 10 active. AID 1025;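 active = activation factor of at least 2 at 5 µM in the primary screen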;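 also: 0 = wells with 2.5 mM tranylcypromine and 1 = vehicle-only wells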
CYP2C9 act: CYP2C9 (human) activation; P11712; recombinant CYP2C9, luciferin-H conversion, luminescence; hits give high values; factor 1 = untreated enzyme, 0 = blocked; activation factor at 5 µM; 1.4% of 96,000 active;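 active = activation factor of 2 or more for CYP2C9 at a 5 µM dose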;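 also: 0 = sulfaphenazole-blocked wells and 1 = vehicle-only wells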
PLAP act: activators of human placental alkaline phosphatase | purified PLAP enzyme, luminescent substrate read-out; hits give high values | activation fold at 20 µM | 1.2% of 96,000 active | AID 696; in the data active = activation fold above about 2
Target sequence (P05187 whole entry, looked up): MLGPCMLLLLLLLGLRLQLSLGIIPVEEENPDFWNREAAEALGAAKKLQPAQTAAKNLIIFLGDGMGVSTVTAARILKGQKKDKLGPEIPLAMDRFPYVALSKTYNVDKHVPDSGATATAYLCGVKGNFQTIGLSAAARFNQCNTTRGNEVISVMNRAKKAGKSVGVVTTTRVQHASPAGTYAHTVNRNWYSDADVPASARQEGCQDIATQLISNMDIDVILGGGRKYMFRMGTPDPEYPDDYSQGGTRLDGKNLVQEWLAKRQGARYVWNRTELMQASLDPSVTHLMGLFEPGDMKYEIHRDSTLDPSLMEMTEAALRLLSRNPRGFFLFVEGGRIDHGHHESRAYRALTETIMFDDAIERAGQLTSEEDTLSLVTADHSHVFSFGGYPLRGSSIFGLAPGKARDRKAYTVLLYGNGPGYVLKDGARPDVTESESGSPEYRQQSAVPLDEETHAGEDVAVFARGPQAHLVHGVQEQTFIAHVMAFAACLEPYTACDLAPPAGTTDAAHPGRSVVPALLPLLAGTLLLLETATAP
Starred values were filed as active, the others as inactive.

SMILES	CYP2C9 inhib	CYP2C19 inhib	CYP2C19 act	CYP2C9 act	PLAP act
C(=C/c1ccnc2nc(SC/C=C/c3ccccc3)nn12)/c1ccccc1	79*	28	0.7	0.2	1
CN(CCOC(=O)c1ccc2c(c1)OCCO2)Cc1ccccc1	62*	54*	0.5	0.4	1.4
CCOC(=O)C1=C(C)NC(=O)NC1c1ccc(OCC(=O)Nc2ccccc2)c(OC)c1 (stereo unspecified)	91*	70*	0.3	0.1	1.5
CN1CCN(C2=C(Cl)C(=O)N(Cc3ccccc3)C2=O)CC1	14	64*	0.4	0.9	1.1
CCOc1cc(C)c(-c2onc(C(F)(F)F)c2-c2csc(C)n2)c(O)c1	21	76*	0.2	0.8	1
C=CCOC(=O)C(C#N)c1nc2ccccc2nc1N1CCN(Cc2ccc3c(c2)OCO3)CC1 (stereo unspecified)	57*	26	0.7	0.4	1.5
COc1ccc(C)cc1S(=O)(=O)N1CCN(c2cccc(C(F)(F)F)c2)CC1	24	98*	0	0.8	0.8
COCCCNC(=O)Cn1nnc(-c2ccc(NC(=O)c3ccc(F)cc3)cc2)n1	30	26	0.7	0.7	1.2
COc1ccc(C)cc1N(CC(=O)NC1CCCC1)C(=O)CCC(=O)Nc1cc(C)on1	40	29	0.7	0.6	1.3
CCCc1nnc(NC(=O)c2c(O)c3cccc4c3n(c2=O)CCC4)s1	36	12	0.9	0.6	1.6
Cc1cc(C(=O)CSCCCn2c(=O)[nH]c3ccccc32)c(C)n1C	-17	33	0.7	1.2	1.4
CCOC(=O)c1c(NC(N)=O)sc(C)c1C	52*	24	0.8	0.5	0.9
COc1ccc(N2CCN(C(=O)c3cc4c(-c5cccc(OC)c5)nn(C)c4s3)CC2)cc1	51*	23	0.8	0.5	1.1
O=C(Nc1cccc2ccccc12)c1ccc(Cn2cc(Cl)cn2)cc1	-156	15	0.9	2.6*	1
Cc1coc(C)c1C(=O)CC1(O)C(=O)Nc2cc(Cl)cc(Cl)c21 (stereo unspecified)	50	59*	0.4	0.5	1.6
CCOC(=O)c1sc(NS(=O)(=O)c2cc(C)ccc2C)nc1C	94*	45	0.6	0.1	1.5
Cc1nnc(NC(=O)CSc2nnc(Cc3ccccc3)n2Cc2ccccc2)s1	26	5	1	0.7	1.2
CCCCN(C(=O)NC(=O)Nc1ccccc1OCC)S(C)(=O)=O	79*	54*	0.5	0.2	0.9
O=C(O)C1CC(c2ccc(F)cc2)=NO1 (stereo unspecified)	-2	-2	1	1	0.8
CCOC(=O)c1c(NC(=O)CSc2nnc(-c3ccco3)o2)sc(C(C)=O)c1C	70*	14	0.9	0.3	0.9
CCOC(=O)C1=C(N)OC2=C(C(=O)CC(C)(C)C2)C1c1ccoc1 (stereo unspecified)	67*	64*	0.4	0.3	1.1
O=C(CCNS(=O)(=O)c1cccc2nsnc12)NCCc1ccccc1	-18	52*	0.5	1.2	1
O=C(NCCO)C(F)(F)C(F)(F)C(F)(F)OC(F)(C(=O)NCCO)C(F)(F)F (stereo unspecified)	38	2	1	0.6	1
CCOC(=O)COc1ccc(S(=O)(=O)Nc2ccc3c(c2)OCO3)cc1	67*	86*	0.1	0.3	1.1
O=C(CCC(=O)Nc1ccc(Oc2ccccc2)cc1)NCCO	9	8	0.9	0.9	1.1
SMILES	CYP2C9 inhib	CYP2C19 inhib	CYP2C19 act	CYP2C9 act	PLAP act
Cc1ccc(-c2cc(C(=O)OCC(=O)Nc3cc(C)on3)c3ccccc3n2)c(C)c1	79*	25	0.7	0.2	1.2
CCNC(=S)N/N=C/c1ccco1	-11	5	1	1.1	0.8
N#Cc1nc(-c2ccccc2F)oc1NCc1cccc2c1OCO2	86*	11	0.9	0.1	0.9
CCC(C)NC(=O)c1ccccc1NC(=O)C(C)N(c1ccccc1)S(C)(=O)=O (stereo unspecified)	49	59*	0.4	0.5	1.4
Cc1oc(-c2ccccc2F)nc1CS(=O)CC(=O)NCc1cccs1 (stereo unspecified)	63*	53*	0.5	0.4	1.7
CCCC(C)NS(=O)(=O)c1ccccc1 (stereo unspecified)	54*	86*	0.1	0.5	0.9
COc1ccc(-c2nnc(SCc3ccccc3F)o2)cc1OC	-12	18	0.8	1.1	0.9
COc1ccc(-c2cc3ccccc3oc2=O)cc1NC(=O)c1cccnc1	27	17	0.8	0.7	1
CCOc1ccc(CN2CCN(C(=O)c3ccccc3)CC2)cc1	-9	-10	1.1	1.1	1.2
CC(=O)c1ccc(NC(=O)/C(=C\c2ccccc2)NC(=O)/C=C/c2ccccc2)cc1	53*	12	0.9	0.5	1.4
NS(=O)(=O)c1ccc(CNC(=O)/C=C/c2c(Cl)cccc2Cl)cc1	-48	-9	1.1	1.5	1.1
O=C1NCC(CN(c2ccccc2)c2ccccc2)O1 (stereo unspecified)	30	30	0.7	0.7	0.8
CCOC(=O)CC1C(=O)NC2CCCCC2N1C(=O)Nc1ccc(Cl)cc1 (stereo unspecified)	31	31	0.7	0.7	0.9
Cn1c(=O)c(=O)n(C)c2cc(S(=O)(=O)Nc3ccc(OC(F)(F)F)cc3)ccc21	91*	82*	0.2	0.1	1.2
COc1ccc(C2CCCN2C(=O)Nc2cccc(C(C)=O)c2)cc1OC (stereo unspecified)	20	10	0.9	0.8	1.1
O=C(CCNS(=O)(=O)c1ccc(Cl)cc1)NCc1ccccn1	-22	-4	1	1.2	1
CCOc1cc(/C=C2/C(=N)N3OC(C)=CC3=NC2=O)ccc1OCCOc1ccccc1	62*	41	0.6	0.4	1
CC(=O)c1c(C)[nH]c(C(=O)CSc2nc3ccccc3c(=O)n2CCCN2CCOCC2)c1C	66*	69*	0.3	0.3	1.7
Cc1ccc(Cl)cc1NC(=O)CCn1cccc1	-21	18	0.8	1.2	1
O=C(O)c1cc(S(=O)(=O)O)ccc1O	-10	-13	1.1	1.1	1.1
CC(=O)C1=C(O)C(=O)N(c2cccnc2)C1c1ccc(Cl)cc1 (stereo unspecified)	24	1	1	0.8	1
Cc1ccc2nsnc2c1NS(=O)(=O)c1c(C)ccc2nsnc12	56*	35	0.6	0.4	0.9
Cn1c(CCCNC(=O)c2cccs2)nc2ccccc21	-30	26	0.7	1.3	1
O=C1OC(N2CCN(C(=O)C3CCCO3)CC2)c2ccccc21 (stereo unspecified)	-10	-12	1.1	1.1	0.9
CC(=O)c1cccc(NC(=O)c2csc(-n3nc(C)cc3C(F)(F)F)n2)c1	56*	51*	0.5	0.4	1.1
O=C(CNS(=O)(=O)c1ccc(Br)s1)N1CCCC1	-12	64*	0.4	1.1	1.2
O=C(CSc1nc(N2CCCCC2)nc(N2CCCCC2)n1)Nc1nccs1	67*	15	0.8	0.3	0.8
Cc1sc2nc(CN(CCc3ccccc3)C(=O)c3ccco3)[nH]c(=O)c2c1C	21	1	1	0.8	1.1
CCOC(=O)c1c(C)[nH]c(C(=O)CN2C(=O)NC(C)(c3ccc(C)cc3)C2=O)c1C (stereo unspecified)	75*	83*	0.2	0.3	1.3
